Assay results from the supplement of paper PMC10849652.
The full data set covers some 7,900 targets. This sample favours those with a hit. About 0.6% of all pairs of compound and target were hits.

Columns and labels:
Experiment in all cases: log2 fold change, soluble protein after heating vs DMSO (PISA); higher = thermal stabilisation; K562 cells, 10 uM, 30 min; active = over 0.2 and 3.5 SD of the protein, either way, in both replicates (recomputed)
[1] = compound: C1=CC=C(C=C1)[C@H](COC2=CC3=C(C=C2)NC(=O)N3)NC(=O)C4=CC=CN(C4=O)CC5=CC(=C(C=C5)F)F
How it was run: (§1)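 K562 cells at 2×10^6 cells/mL were exposed to 10 μM compound for 30 min, then aliquots were heated for 3 min across 48°C-58°C, pooled, and extracted in PBS containing 0.5% NP-40 at 4°C. The supernatant after 21,000xg for 90 min was taken as soluble protein and measured by TMTpro 16plex LC-MS/MS with channel sums equalised. Thermal stability is reported relative to control samples, with values from duplicates. Fold changes are given on a log2 scale.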

[2] = compound: CC1=C(SC2=C1C(=N[C@H](C3=NN=C(N32)C)CC(=O)N)C4=CC=C(C=C4)Cl)C
How it was run: as §1

[3] = compound: CC1=C2C(=CC=C1)N=C(N(C2=O)C3=CC=CC=C3C)CN4C=NC5=C(N=CN=C54)N
How it was run: as §1

[4] = compound: Cc1sc2c(c1C)C(c1ccc(Cl)cc1)=N[C@@H](CC(=O)OC(C)(C)C)c1nnc(C)n1-2
How it was run: as §1

[5] = compound: c1ccc([C@@H]2C[C@H]2NC2CCNCC2)cc1
How it was run: as §1

Measured: log2 fold change

ATF1 (UniProt P18846)
Chain of UniProt P18846 (P18846 whole entry, looked up): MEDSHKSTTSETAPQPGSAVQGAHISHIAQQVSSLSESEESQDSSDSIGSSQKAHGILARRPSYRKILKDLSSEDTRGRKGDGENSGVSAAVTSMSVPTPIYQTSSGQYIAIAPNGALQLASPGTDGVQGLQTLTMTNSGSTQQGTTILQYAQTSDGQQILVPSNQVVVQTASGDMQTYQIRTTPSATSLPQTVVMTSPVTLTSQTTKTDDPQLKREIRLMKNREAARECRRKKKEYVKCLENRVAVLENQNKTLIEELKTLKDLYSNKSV
active: [5] -0.391
inactive: [1] -0.054 | [2] 0.11 | [3] -0.001 | [4] -0.014

ALDH2 (UniProt P05091)
inactive: [1] 0.009 | [2] 0.065 | [3] 0.032 | [4] -0.043 | [5] -0.001

APOH (UniProt P02749)
Chain of UniProt P02749 (P02749 whole entry, looked up): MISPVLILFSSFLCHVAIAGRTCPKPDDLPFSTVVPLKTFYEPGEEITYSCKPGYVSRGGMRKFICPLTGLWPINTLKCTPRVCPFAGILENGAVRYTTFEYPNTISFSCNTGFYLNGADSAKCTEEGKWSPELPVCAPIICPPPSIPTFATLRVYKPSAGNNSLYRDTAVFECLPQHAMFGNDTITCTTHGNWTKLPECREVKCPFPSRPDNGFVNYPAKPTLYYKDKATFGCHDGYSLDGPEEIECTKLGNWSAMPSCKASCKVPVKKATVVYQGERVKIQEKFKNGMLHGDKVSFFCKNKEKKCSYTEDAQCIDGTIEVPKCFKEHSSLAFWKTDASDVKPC
inactive: [1] -0.265 | [2] -0.106 | [3] 0.073 | [4] -0.051 | [5] 0.199

ACIN1 (UniProt Q9UKV3)
Chain of UniProt Q9UKV3 (Q9UKV3 whole entry, looked up): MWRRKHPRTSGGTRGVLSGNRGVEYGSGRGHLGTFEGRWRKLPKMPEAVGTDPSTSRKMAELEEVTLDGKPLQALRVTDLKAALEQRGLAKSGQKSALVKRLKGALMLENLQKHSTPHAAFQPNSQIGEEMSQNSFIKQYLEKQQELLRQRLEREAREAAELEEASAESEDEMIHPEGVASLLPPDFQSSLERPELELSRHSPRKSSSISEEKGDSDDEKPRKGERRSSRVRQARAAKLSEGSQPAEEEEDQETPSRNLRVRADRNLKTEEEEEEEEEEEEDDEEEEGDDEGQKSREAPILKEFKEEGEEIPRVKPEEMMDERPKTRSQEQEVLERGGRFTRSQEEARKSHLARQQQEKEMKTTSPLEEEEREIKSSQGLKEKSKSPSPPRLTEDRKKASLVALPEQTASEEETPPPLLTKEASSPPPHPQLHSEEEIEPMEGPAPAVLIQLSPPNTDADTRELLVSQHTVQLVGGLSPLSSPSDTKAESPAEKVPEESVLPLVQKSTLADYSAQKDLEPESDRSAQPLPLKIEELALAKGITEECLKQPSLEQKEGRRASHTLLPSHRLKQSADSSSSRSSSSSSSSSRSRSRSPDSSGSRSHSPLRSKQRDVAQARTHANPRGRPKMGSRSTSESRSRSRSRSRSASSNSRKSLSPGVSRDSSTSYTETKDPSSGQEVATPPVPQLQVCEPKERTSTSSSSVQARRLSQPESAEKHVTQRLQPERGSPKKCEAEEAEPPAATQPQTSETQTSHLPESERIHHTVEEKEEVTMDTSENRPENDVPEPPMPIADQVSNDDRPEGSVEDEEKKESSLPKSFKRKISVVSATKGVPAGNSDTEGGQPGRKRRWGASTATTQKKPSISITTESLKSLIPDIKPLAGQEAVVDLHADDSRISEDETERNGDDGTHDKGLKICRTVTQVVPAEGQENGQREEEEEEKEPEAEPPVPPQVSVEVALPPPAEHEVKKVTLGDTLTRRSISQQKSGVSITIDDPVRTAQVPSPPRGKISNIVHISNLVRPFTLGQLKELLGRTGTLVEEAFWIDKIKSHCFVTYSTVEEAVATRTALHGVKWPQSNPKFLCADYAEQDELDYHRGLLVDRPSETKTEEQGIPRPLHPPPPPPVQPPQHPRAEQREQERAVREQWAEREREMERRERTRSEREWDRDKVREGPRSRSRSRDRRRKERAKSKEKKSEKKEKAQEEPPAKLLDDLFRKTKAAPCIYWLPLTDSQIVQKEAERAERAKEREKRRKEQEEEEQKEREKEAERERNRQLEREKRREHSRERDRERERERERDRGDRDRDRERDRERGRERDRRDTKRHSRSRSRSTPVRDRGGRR
inactive: [1] 0.003 | [2] 0.095 | [3] 0.038 | [4] 0.023 | [5] -0.018

ARL4A (UniProt P40617)
inactive: [1] -0.027

ADD1 isoform 3 (UniProt P35611)
Chain of UniProt P35611 (P35611 whole entry, looked up): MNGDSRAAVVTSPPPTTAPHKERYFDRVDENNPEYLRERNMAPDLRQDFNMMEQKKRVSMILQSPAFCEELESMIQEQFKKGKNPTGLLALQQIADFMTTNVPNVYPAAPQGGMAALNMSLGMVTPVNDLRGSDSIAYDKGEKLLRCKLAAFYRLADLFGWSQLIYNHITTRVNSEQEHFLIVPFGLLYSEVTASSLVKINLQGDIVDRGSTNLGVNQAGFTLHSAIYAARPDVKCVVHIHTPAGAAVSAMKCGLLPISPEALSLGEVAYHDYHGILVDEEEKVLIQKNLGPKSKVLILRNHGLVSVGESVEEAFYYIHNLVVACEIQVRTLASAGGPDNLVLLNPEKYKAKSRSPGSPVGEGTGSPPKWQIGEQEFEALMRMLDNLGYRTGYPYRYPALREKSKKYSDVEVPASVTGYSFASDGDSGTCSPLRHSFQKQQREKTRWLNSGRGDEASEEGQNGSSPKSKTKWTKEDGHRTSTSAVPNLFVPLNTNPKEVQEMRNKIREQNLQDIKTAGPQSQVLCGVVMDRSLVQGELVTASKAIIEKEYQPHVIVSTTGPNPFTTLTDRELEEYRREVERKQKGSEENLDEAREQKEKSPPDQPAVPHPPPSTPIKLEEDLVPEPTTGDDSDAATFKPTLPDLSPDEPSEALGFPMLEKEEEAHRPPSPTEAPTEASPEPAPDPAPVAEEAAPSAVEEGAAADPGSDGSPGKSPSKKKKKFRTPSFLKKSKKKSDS
inactive: [1] 0.01 | [2] -0.003 | [3] 0 | [4] -0.014 | [5] 0.024

BRIX1 (UniProt Q8TDN6)
inactive: [1] 0.093 | [2] -0.349 | [3] -0.242 | [4] 0.244 | [5] -0.007

ABITRAM (UniProt Q9NX38)
Chain of UniProt Q9NX38 (Q9NX38 whole entry, looked up): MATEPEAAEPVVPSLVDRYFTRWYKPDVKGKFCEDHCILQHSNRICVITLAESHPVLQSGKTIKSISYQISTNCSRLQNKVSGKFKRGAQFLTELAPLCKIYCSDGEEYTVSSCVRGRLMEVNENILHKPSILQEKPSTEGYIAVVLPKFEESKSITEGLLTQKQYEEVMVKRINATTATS
inactive: [1] -0.037 | [2] 0.145 | [3] 0.032 | [4] -0.044 | [5] -0.016

ATF7 isoform 6 (UniProt P17544)
inactive: [1] -0.097 | [2] 0 | [3] -0.187 | [4] 0.184 | [5] -0.034

ARPP19 (UniProt P56211)
Chain of UniProt P56211 (P56211 whole entry, looked up): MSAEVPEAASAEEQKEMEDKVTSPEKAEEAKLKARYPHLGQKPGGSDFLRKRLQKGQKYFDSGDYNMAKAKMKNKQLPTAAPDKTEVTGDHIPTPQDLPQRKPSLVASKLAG
inactive: [1] 0.003 | [2] 0.021 | [3] -0.076 | [4] 0.031 | [5] -0.007

ADD2 isoform 9 (UniProt P35612)
inactive: [1] 0.02

ATXN7L3 isoform 2 (UniProt Q14CW9)
inactive: [1] -0.156

ATP2A3 isoform 2 (UniProt Q93084)
inactive: [1] -0.01 | [2] 0.035 | [3] 0.036 | [4] -0.002 | [5] 0.01

AKR1C2 (UniProt P52895)
Chain of UniProt P52895 (P52895 whole entry, looked up): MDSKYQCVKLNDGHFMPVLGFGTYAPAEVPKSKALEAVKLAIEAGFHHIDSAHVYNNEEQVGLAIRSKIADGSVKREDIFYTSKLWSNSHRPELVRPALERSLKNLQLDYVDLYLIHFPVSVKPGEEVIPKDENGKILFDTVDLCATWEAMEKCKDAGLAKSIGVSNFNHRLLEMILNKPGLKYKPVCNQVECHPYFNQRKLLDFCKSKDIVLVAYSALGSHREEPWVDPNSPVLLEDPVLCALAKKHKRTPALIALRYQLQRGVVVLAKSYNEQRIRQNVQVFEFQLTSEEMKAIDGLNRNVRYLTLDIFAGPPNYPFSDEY
inactive: [1] 0 | [2] -0.04 | [3] 0.086 | [4] 0.057 | [5] -0.011

ANP32E (UniProt Q9BTT0)
inactive: [1] -0.092 | [2] -0.037 | [3] 0.14 | [4] -0.012 | [5] 0.075

ATP6V0A1 (UniProt Q93050)
inactive: [1] 0.281

ACTR1B (UniProt P42025)
inactive: [1] -0.049 | [2] 0.105 | [3] 0.034 | [4] 0.028 | [5] -0.029

ALDH18A1 (UniProt P54886)
inactive: [1] -0.107 | [2] -0.038 | [3] 0.028 | [4] 0.018 | [5] 0.02

ATP5ME (UniProt P56385)
inactive: [1] 0.028 | [2] 0.117 | [3] 0.007 | [4] -0.072 | [5] 0.014

ACSL3 (UniProt O95573)
inactive: [1] -0.05 | [2] 0.068 | [3] 0.028 | [4] -0.014 | [5] -0.036

ADAMTS5 (UniProt Q9UNA0)
Chain of UniProt Q9UNA0 (Q9UNA0 whole entry, looked up): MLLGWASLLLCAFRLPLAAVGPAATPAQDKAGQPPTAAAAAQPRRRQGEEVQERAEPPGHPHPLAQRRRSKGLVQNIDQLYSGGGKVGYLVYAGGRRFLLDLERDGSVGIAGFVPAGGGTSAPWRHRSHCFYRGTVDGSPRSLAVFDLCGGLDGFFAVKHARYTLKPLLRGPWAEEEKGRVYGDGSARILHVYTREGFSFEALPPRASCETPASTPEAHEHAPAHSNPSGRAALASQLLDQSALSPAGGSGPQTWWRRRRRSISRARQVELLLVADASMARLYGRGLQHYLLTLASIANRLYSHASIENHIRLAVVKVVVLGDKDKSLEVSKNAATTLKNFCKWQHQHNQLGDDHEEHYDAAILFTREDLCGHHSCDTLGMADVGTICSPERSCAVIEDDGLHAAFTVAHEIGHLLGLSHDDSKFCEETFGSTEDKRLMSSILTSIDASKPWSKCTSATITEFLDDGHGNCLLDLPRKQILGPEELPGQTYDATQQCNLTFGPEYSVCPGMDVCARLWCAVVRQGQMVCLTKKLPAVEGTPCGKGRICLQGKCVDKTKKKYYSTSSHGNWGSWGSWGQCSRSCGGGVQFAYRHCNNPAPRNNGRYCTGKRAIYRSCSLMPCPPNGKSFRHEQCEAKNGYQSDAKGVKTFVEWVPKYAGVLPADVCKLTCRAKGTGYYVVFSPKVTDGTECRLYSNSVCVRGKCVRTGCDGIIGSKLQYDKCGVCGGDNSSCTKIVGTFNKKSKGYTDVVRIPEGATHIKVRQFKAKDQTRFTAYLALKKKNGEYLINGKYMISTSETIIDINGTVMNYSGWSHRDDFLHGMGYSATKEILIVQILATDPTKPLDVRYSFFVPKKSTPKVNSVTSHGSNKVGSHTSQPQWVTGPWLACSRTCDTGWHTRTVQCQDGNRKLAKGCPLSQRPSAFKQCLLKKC
inactive: [1] 0.149 | [2] 0.106 | [3] 0.152 | [4] -0.076 | [5] -0.028

ATL2 (UniProt Q8NHH9)
inactive: [1] -0.019 | [2] 0.05 | [3] 0.091 | [4] -0.012 | [5] -0.077

BTBD6 (UniProt Q96KE9)
Chain of UniProt Q96KE9 (Q96KE9 whole entry, looked up): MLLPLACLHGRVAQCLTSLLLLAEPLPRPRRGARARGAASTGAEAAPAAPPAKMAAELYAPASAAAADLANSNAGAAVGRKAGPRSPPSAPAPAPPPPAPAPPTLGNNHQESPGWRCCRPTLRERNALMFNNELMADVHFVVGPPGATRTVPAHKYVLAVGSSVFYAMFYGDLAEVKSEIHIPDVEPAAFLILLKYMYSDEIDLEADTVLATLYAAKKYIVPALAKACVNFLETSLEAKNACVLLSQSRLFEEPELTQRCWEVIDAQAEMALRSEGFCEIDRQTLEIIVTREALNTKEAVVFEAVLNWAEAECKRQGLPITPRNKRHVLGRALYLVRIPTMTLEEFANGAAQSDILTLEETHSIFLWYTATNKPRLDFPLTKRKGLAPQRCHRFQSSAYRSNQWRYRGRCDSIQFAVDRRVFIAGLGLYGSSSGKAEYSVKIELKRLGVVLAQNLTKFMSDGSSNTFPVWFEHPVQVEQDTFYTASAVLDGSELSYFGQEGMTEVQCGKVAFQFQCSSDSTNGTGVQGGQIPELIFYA
inactive: [1] 0.12 | [2] 0.073 | [3] 0.04 | [4] -0.117 | [5] -0.099

ARL3 (UniProt P36405)
Chain of UniProt P36405 (P36405 whole entry, looked up): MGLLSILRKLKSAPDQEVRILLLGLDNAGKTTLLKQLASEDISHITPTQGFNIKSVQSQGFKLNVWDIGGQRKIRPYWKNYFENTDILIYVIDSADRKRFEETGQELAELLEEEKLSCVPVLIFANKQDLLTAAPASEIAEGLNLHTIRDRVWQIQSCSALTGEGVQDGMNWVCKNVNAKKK
inactive: [1] -0.002 | [2] 0.04 | [3] 0.038 | [4] -0.06 | [5] -0.005

APH1A (UniProt Q96BI3)
inactive: [1] -0.015 | [2] 0.009 | [3] -0.21 | [4] -0.08 | [5] -0.153

ARFIP1 isoform 2 (UniProt P53367)
inactive: [1] 0.009

AKAP8L (UniProt Q9ULX6)
inactive: [1] -0.011 | [2] -0.186 | [3] 0.054 | [4] -0.047 | [5] 0.043
